# From PubChem BioAssay AID1347076 (National Center for Advancing Translational Sciences (NCATS), 2019)
# Screen size: about 400,000 compounds; about 13,000 (3.2%) were called active. A call without a number means that no potency is given here. About 18% were inconclusive and are not listed. The sample holds actives, similar compounds and a random draw of the others, so the mix is not that of the screen. Calls follow the shape of the dose curve; as a rule, active = well fitted cell-killing curve with a large enough effect; inconclusive = small, poorly fitted or top-dose-only effect, or effect the other way; inactive = flat fitted curve, though single readings scatter.
# Assay: qHTS assay for MDR1-selective chemotherapeutics: Primary screen using the drug-selected MDR subline cells KB-V1; also: nearly all actives have a fitted effect of over 60% in size
# Conditions: KB-V1 MDR cells viability, CellTiter-Glo, 72 h; series mostly up to 46.1 µM
# From the text: A prime difficulty in effectively treating cancer is the development of cellular resistance to multiple structurally unrelated anticancer drugs, a phenomenon known as multidrug resistance (MDR). […] Numerous strategies to overcome P-gp-mediated MDR have been explored, including the design of drugs that evade recognition and efflux, and development of inhibitors to block efflux and restore drug accumulation. […] An alternative approach is to exploit resistance by identifying drugs that target MDR cells over the non-resistant parental cells from which they were selected. […] The development of MDR1-selective agents represents a new strategy for resolving multidrug resistance, as it remains a long-standing clinical challenge for cancer chemotherapy.
# Our goal is to identify compounds that selectively kill P-gp-expressing MDR cells. We will identify MDR1-selective compounds by comparing toxicity of compounds in the screening library against parental, drug-naive (KB-3-1) adenocarcinoma cells as well as their drug-selected MDR sub-line (KB-V1). The differential toxicity of compounds against these two cell lines will be used to identify MDR1-selective compounds, whose cytotoxicity is potentiated, rather than diminished, by P-gp expression. This assay will be utilized to conduct a quantitative high-throughput screen (qHTS) in collaboration with the NIH Chemical Genomics Center to identify selective agents, and probe hits arising from the screen will be validated using secondary assays and characterized through a well-established follow-up research program. This screen was run against the entire NCGC library collection of about 400,000 compounds.
# NIH Molecular Libraries Probe Production Network [MLPCN]
# NIH Chemical Genomics Center [NCGC]
# PI: Michael Gottesman, National Cancer Institute, NIH
# Briefly, 5 microL of media containing either KB-V1 cells (columns 1-2, 4-48) are dispensed into Greiner white, treated solid-bottom 1536-well assay plates (media-only control is added to column 3). Compounds are then transferred via Kalypsys pin tool equipped with 1536-pin array (10 nL slotted pins, V&P Scientific, San Diego, CA). Following addition of compound, the plates are incubated at 37 degrees C for 72 hours. CellTiter-Glo (2.5 µL/well) is then added, and the plates are read in a ViewLux reader (Perkin-Elmer, clear luminescence filter, 1 second exposure, 1x binning) following a 10 minute incubation. All cells are dispensed in DMEM phenol-red free media containing 10% FBS.
# Library plates were screened starting from the lowest and proceeding to the highest concentration. Vehicle-only plates, with DMSO being pin-transferred to columns 5-48, will be inserted uniformly at the beginning and the end of each library in order to monitor and record any shifts in the background, which can be affected by reagent dispensers or loss in enzyme activity over time. Screening data will be corrected, normalized, and concentration-effect relationships will be derived by using publicly-available NCGC, NCATS curve fitting algorithms (http://ncgc.nih.gov/pub/openhts).
# Potency is read from the fitted curve at half-maximal effect.
row,SMILES,Potency
1,Cc1cc2c(=O)n(C)c(SCC(=O)c3cc4ccccc4o3)nc2s1,inactive
2,Cc1ccc(OCC(=O)NC(C)c2ccccc2)c([N+](=O)[O-])n1 (stereo not given),inactive
3,COc1cccc(-c2cc3nc(NCCOc4ccccc4Cl)n(C)c(=O)c3s2)c1,inactive
4,CCn1nc(C)c(/C=N/NC(=O)Cc2ccc(Cl)cc2)c1C,inactive
5,Cc1ccc(NC(=O)C2(N3CCC3=O)CCCCC2)cc1,inactive
6,C[C@H]1Cn2cnc(C(=O)N[C@@H](Cc3c[nH]c4ccccc34)C(=O)OC(C)(C)C)c2C(=O)N1,inactive
7,Cn1c(-c2ccco2)nc2cc3ccccc3cc21,8.2 µM (active)
8,CCC(CC)C(=O)N1CCc2cc(OC)c(OC)cc2C1COc1ccc(F)cc1 (stereo not given),inactive
9,Fc1cccc(Cc2c(-c3cccc(Cl)c3)nc3ccc(Br)cn23)c1,inactive
10,COc1ccc(C2NC(=O)N(C)C3=C2C(=O)N(c2ccc(C(=O)O)cc2)C3)cc1 (stereo not given),inactive
11,O=C(N/N=C/c1cccc(OCc2ccccc2)c1)c1ccc(Br)o1,inactive
12,O=C(NCCc1ccccc1)C1CCN(S(=O)(=O)c2ccc(Br)s2)CC1,2.06 µM (active)
13,CCn1c(CNc2ccc(OC)cc2)nnc1SCC(=O)c1ccc(OC)cc1,inactive
14,COc1ccc(CSc2nc(N3CCOCC3)c3c(c2C#N)CC(C)(C)OC3)cc1,inactive
15,COc1ccc(NC(=O)CSc2nnnn2-c2cccc(OC)c2)cc1,inactive
16,CCOc1ccc(CNCc2c(C(=O)O)c(C)n(Cc3cccc(OC)c3)c2C)cc1OC,inactive
17,O=C(NCc1ccccc1Cl)c1csc([C@@H]2O[C@H](CO)[C@@H](O)[C@H]2O)n1,inactive
18,CCOC(=O)/C(=C\c1ccc([N+](=O)[O-])cc1)C(=O)c1cc(C(C)=O)c(Nc2ccccc2)s1,8.2 µM (active)
19,COc1ccc(NC(=O)CN2C(=O)CSc3ccc(S(=O)(=O)N4CCC(C)CC4)cc32)cc1,inactive
20,CC1(C(=O)NS(=O)(=O)c2ccccc2)CCN1C(=O)Cc1ccc(-c2ccccc2)cc1 (stereo not given),inactive
21,CC(=O)c1cccc(-c2cnc3c(NC=O)cc(-c4ccc(N(C)C)cc4)cn23)c1,18.4 µM (active)
22,COc1ccc(NC(=O)c2cc(=O)[nH]c3ccccc23)cc1S(=O)(=O)N1CCOCC1,inactive
23,CC(C)(C)Cc1c(C2CCCCC2)nc2ccc(Br)cn12,inactive
24,COc1ccc(NC(=O)c2sc(=O)n(Cc3ccc(S(=O)(=O)N(C)C)cc3)c2C)cc1,9.2 µM (active)

row,SMILES,Potency
1,O=C(CSc1nc2ccccc2c(=O)n1Cc1ccc(F)cc1)NCC1CCCO1 (stereo not given),inactive
2,CCNC(=O)CCc1nc(-c2ccc(C)cc2)no1,inactive
3,Cc1nnc(NC(=O)C(c2ccccc2)c2ccccc2)s1,inactive
4,CC(C)(C)OC(=O)N1CCC(c2c(C(=O)N3CCN(c4cccc(Cl)c4)CC3)cnn2-c2cccc(Cl)c2)CC1,inactive
5,O=C(c1ccco1)N(Cc1cccs1)c1ccc(O)cc1,inactive
6,COc1cccc(NC(=O)CN(C)C(=O)/C=C/c2cn(-c3ccccc3)nc2-c2cccs2)c1,inactive
7,c1ccc(CCc2nc(-c3ccncc3)no2)cc1,inactive
8,CC(C)Oc1cccc(-c2cnc(N3CCC(C(N)=O)CC3)s2)c1,inactive
9,Cc1ccc(C)c(N2CCN(S(=O)(=O)c3ccc4c(c3)oc(=O)n4C)CC2)c1,14.6 µM (active)
10,CC1(C(=O)NCC2CCOCC2)Cc2c(-c3cccc(C(N)=O)c3)ccnc2O1 (stereo not given),inactive
11,FC(F)(F)c1cccc(NC(=S)Nc2cccc(Cl)c2)c1,inactive
12,Cc1ccc(OCCSc2nc3ccc(NC(=O)COc4ccc(C)cc4)cc3s2)cc1,inactive
13,O=C(Nc1cccc2cccnc12)c1ccc2sc([C@H]3C[C@H](O)[C@@H](CO)O3)nc2c1,inactive
14,CCOc1ccccc1CNC(=O)c1cnc2c(-c3ccc(OCC)c(OCC)c3)c(C)nn2c1C,inactive
15,Cc1cc(C)cc(NS(=O)(=O)c2ccc(F)cc2)c1,inactive
16,CN(c1ccccc1)S(=O)(=O)c1ccc(Cl)c(C(=O)OCC(=O)NCc2ccco2)c1,inactive
17,CC1(C)CC2CC(C)(CN2c2ncnc3ccc(Br)cc23)C1 (stereo not given),2.59 µM (active)
18,C[C@@H]1CCCCO[C@H](CN(C)Cc2ccccc2)[C@@H](C)CN([C@H](C)CO)C(=O)c2cc(NS(=O)(=O)c3ccc(Cl)cc3)ccc2O1,inactive
19,Cc1cc(C)c(S(=O)(=O)NCC(c2ccc3c(c2)OCO3)N2CCOCC2)c(C)c1 (stereo not given),10.3 µM (active)
20,COc1ccccc1C(=O)NC(CCSC)C(=O)N1CCN(C(C)=O)CC1 (stereo not given),inactive
21,Cn1c(=O)c2cc(NC(=O)NCCc3cccs3)ccc2n1Cc1cccc(C(F)(F)F)c1,inactive
22,CCOc1ccccc1NC(=O)Cc1cccs1,inactive
23,Fc1ccc(CSc2nnc(-c3cc4c(s3)-c3ccccc3CC4)o2)cc1,20.6 µM (active)
24,Cc1ccc(NC(=O)c2oc3ccccc3c2C)c([N+](=O)[O-])c1,inactive

row,SMILES,Potency
1,Cc1ccc(S(=O)(=O)c2cn(Cc3ccccc3)c3cc(N4CCCC4)c(F)cc3c2=O)c(C)c1,inactive
2,Cc1oc(C)c2c(=O)cc(-c3ccc4c(c3)OCO4)cc(OC(=O)c3ccc(Cl)cc3)c12,inactive
3,O=C(COC(=O)c1ccccc1O)NCc1ccco1,inactive
4,COc1ccc(-n2c(=O)c3ccccc3n(Cc3ccccc3Cl)c2=O)cc1,inactive
5,CCOc1ccc(S(=O)(=O)Nc2ccc(OC)nc2)cc1,inactive
6,Cc1[nH]c2ccccc2c1C(=O)C(C)Sc1nnc(C2CC2)o1 (stereo not given),7.31 µM (active)
7,Cn1c(=O)c2c(SCC(=O)NCC3CCCO3)nc(-c3ccccc3F)nc2n(C)c1=O (stereo not given),inactive
8,Cc1[nH]n(-c2cccc(Cl)c2)c(=O)c1/C=N/n1c(C)nc2ccccc2c1=O,7.31 µM (active)
9,O=C(CNS(=O)(=O)c1cccs1)N1CCN(c2ccccc2Cl)CC1,inactive
10,CCn1c(C)c(C)c2cc(C(=O)N3CCN(c4cccc(C)c4C)CC3)ccc21,inactive
11,Cc1ccc2nc(-c3ccco3)c(Cc3cccc(Cl)c3)n2c1,inactive
12,Cc1ccc(S(=O)(=O)N(CCc2ccccc2)c2ccc3c(c2)C2CC3CCN2C(=O)OCc2ccccc2)cc1 (stereo not given),inactive
13,Cc1ccc(C=O)c([B-](F)(F)F)c1,inactive
14,COc1ccc(C(=O)NNS(=O)(=O)c2ccc(C)cc2)cc1,inactive
15,CCOc1ccc(NC(=O)C(CC(C)C)N2Cc3ccccc3C2=O)cc1 (stereo not given),inactive
16,Cc1nn(CC(=O)NCCc2ccccc2)c(=O)c2c1sc1ccccc12,inactive
17,CCN(CC)C(=O)C1=C(C)N(Cc2ccc(OC)cc2)C(=O)C(CC(=O)NCCCCc2ccccc2)C1 (stereo not given),inactive
18,S=c1[nH]nc(-c2cc(-c3ccccc3)n[nH]2)n1/N=C/c1c2ccccc2cc2ccccc12,inactive
19,O=C(Nc1ccc(Cl)cc1)c1csc([C@@H]2O[C@H](CO)[C@H](O)[C@H](O)[C@H]2O)n1,inactive
20,CCCC(NCC(=O)Nc1ccccc1C(=O)NC1CC1)c1ccccc1 (stereo not given),inactive
21,O=C(CSc1ccc(Cl)cc1)NC1CC1,inactive
22,CCc1ccc(NC(=O)CN2CCSc3ccc(S(=O)(=O)N4CCCC4)cc32)cc1,7.31 µM (active)
23,CCCn1c(=N)n(CC(=O)c2ccc(Cl)c(Cl)c2)c2ccccc21,inactive
24,CCc1nc2ccc(C(=O)Nc3cc(-c4ccccc4)ccc3OC)cn2c1N(CC)CC(=O)N(C)C,inactive

row,SMILES,Potency
1,C=Cc1ccc(C(=O)N2CCCC(CCC(=O)N3CCN(c4ccccn4)CC3)C2)cc1 (stereo not given),inactive
2,COc1ccc(NC(=O)N(C)C[C@@H]2OCc3cn(nn3)CCCC(=O)N([C@H](C)CO)C[C@H]2C)c(OC)c1,inactive
3,O=C1c2ccccc2C(=O)c2c1cccc2N1CCN(Cc2ccccc2)CC1,18.4 µM (active)
4,CCn1c(CSc2ncccn2)nnc1SCC(=O)N1c2ccccc2CC1C (stereo not given),11.6 µM (active)
5,NC(=O)C1(N2CCCC2)CCN(Cc2ccccc2)CC1,inactive
6,O=C(OCC(=O)N1CCCCCC1)c1ccc(Br)c(S(=O)(=O)N2CCOCC2)c1,inactive
7,CN1CCN(S(=O)(=O)c2ccc(NC(=O)c3ccco3)cc2)CC1,inactive
8,CC(C)CC1C(=O)N(Cc2cn(Cc3ccco3)nn2)CCS(=O)(=O)N1Cc1ccc(-c2ccc(Cl)c(Cl)c2)cc1 (stereo not given),inactive
9,COc1ccccc1-c1n[nH]nc1C1=CC(=O)CC(C)(C)C1,inactive
10,NC(=O)C1CCN(C(=O)c2cccc(NC(=O)c3nsc4ccccc34)c2)CC1,inactive
11,COc1ccccc1NC(=O)C1=C(C)Nc2nc3ccccc3n2C1c1cccs1 (stereo not given),5.8 µM (active)
12,O=C(COC(=O)CCc1c[nH]c2ccccc12)Nc1cccc(Cl)c1,inactive
13,Fc1ccccc1COc1cccc2cccnc12,inactive
14,CCc1ccc(NC(=O)c2ccc(Cn3cc([N+](=O)[O-])cn3)cc2)cc1,4.61 µM (active)
15,COc1ccc(-c2cc(NC(C)=O)c3ncc(-c4cc(OC)c(OC)c(OC)c4)n3c2)cn1,13 µM (active)
16,O=C(NCc1cccnc1)c1cccnc1Sc1ccc(Cl)cc1,18.4 µM (active)
17,CC1(C(=O)O)CCN1C(=O)/C=C/c1ccccc1 (stereo not given),inactive
18,Cc1ccc(S(=O)(=O)c2c(N)n(C)c3nc4ccccc4nc23)cc1,inactive
19,COCCNc1nc(-n2nc(C)cc2C)nc2sc3c(c12)CCCC3,9.2 µM (active)
20,CCOc1ccc(CCN2C(=O)C(=O)N([C@@H](Cc3ccc(O)cc3)CN3CCC[C@H]3CN3C(=O)C(=O)NC[C@@H]3CC(C)C)C[C@@H]2Cc2ccccc2)cc1,inactive
21,CNc1cc(-c2c(OC)cccc2OC)ncn1,inactive
22,COCCn1cnnc1SCC(=O)Nc1cccc(S(=O)(=O)N2CCCCC2)c1,inactive
23,CCCc1nc2c3ccccc3ccn2c1Cc1ccccc1C(F)(F)F,inactive
